Source: PubChem BioAssay
The list is not random: actives were taken first. Their share in the collection is about 6.2%.
RORgamma inh = ROR gamma (mouse) transcription inhibition; hit rate 5.4% among 310,000; Drosophila S2 Gal4-RORgamma UAS-luciferase reporter, 20 h; Potency, µM (top dose mostly 53.6 µM), actives largely listed as inhibitors; P51450; further: nearly all actives have a fitted effect of over 60% in size
Target sequence (P51450 whole entry, looked up, the tested form may be a part): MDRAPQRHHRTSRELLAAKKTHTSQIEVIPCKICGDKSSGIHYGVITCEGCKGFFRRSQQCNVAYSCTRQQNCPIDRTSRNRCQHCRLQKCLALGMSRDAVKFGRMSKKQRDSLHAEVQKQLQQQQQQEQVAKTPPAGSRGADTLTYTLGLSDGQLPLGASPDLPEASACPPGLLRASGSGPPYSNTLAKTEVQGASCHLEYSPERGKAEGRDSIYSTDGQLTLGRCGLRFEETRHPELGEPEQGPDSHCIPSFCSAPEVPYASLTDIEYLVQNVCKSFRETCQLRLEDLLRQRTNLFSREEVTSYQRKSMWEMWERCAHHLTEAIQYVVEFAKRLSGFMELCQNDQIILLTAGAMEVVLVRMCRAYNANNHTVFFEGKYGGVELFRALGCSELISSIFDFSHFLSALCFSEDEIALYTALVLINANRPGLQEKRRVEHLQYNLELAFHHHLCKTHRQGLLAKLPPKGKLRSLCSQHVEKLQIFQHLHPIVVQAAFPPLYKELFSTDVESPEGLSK
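Schneider cells (Drosophila), stable Gal4 DBD–ROR gamma + UAS-luc; 1 hr cmpd preincubation; Cu2+ induction 700 uM final; 20 hr ambient; luminescence.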
Gal4-VP16 FLuc = Gal4-VP16 reporter inhibition counter-screen. hit rate 3.5% among 310,000. AID 2546. Drosophila S2 Gal4-VP16 UAS-luciferase, luminescence, 20 h. Potency, µM (doses to about 53.6 µM), most hits filed as inhibitors;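 further: Gal4-VP16 expression switched on by copper sulfate through the metallothionein promoter; nearly all actives have a fitted effect of over 50% in size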
Luc counter = counter-screen: inhibitors of Kinase-Glo firefly luciferase | Potency, µM (doses to about 38.3 µM), actives largely listed as inhibitors | Kinase-Glo luciferase, ATP luminescence, 8 min | hit rate 0.28% among 200,000; further: nearly all actives have a fitted effect of over 60% in size
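Compounds were added to a substrate mix at pH 7.2 (50 mM imidazole, 10 uM ATP, within the enzyme's linear range), followed by Kinase-Glo detection reagent; luminescence was measured after 8 minutes at ambient temperature.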
Each line names hits and unclear results; the compound was inactive in the other large screens. The call rests on the fitted dose curve; in most records, active means well fitted curve in the direction sought with a large enough effect; inconclusive means small, poorly fitted or top-dose-only effect, or another doubt; inactive means no such curve, though single readings can be large; an effect the other way counts as inactive or inconclusive.

O=C(N/N=C/c1cccc(Oc2ccccc2)c1)c1cccc(O)c1	none (no result: Luc counter)
COCCN(CCOC)c1nc(C)nc2c1nc(-c1ccccc1)n2CC1CCN(C)CC1	none
CC1=NN(C(N)=S)C(=O)C1N=Nc1ccccc1C (stereo unspecified)	RORgamma inh 0.1µM, Gal4-VP16 FLuc 0.0447µM
CN1CCN(C(=S)c2cn(Cc3ccccc3)c3ccccc23)CC1	RORgamma inh inconclusive
Cc1ccc(NC(=S)/N=C(\N)Nc2nc(C)c3ccccc3n2)cc1C	RORgamma inh 1µM, Gal4-VP16 FLuc 1µM
O=C(O)c1cccc(SSc2cccc(C(=O)O)c2)c1	none (no result: RORgamma inh, Gal4-VP16 FLuc)
COc1ccccc1/C=C/C=N/NC(=O)Cc1cccs1	RORgamma inh 10µM, Gal4-VP16 FLuc inconclusive
C/C(=N/NC(=O)c1nnn(-c2nonc2N)c1COc1ccccc1)c1ccc(O)cc1	none (no result: Luc counter)
O=C(O)C1C2CCC(CC2)C1C(=O)N1CCN(Cc2ccc(F)cc2)CC1 (stereo unspecified)	none (no result: Luc counter)
COc1ccc(OC)c(NC(=O)CC2Oc3ccccc3NC2=O)c1 (stereo unspecified)	none (no result: Luc counter)
CC1=NN(C(=O)c2ccc(Cn3ccc([N+](=O)[O-])n3)cc2)C(O)(C(F)(F)F)C1 (stereo unspecified)	RORgamma inh 10µM, Gal4-VP16 FLuc 12.6µM
COc1ccc(-c2cc(C(=O)N/N=C/c3sccc3C)c3ccccc3n2)c(OC)c1	RORgamma inh 4.5µM, Gal4-VP16 FLuc inconclusive
CCOc1ccc(-c2nnc(-c3cccs3)o2)cc1OCC	none
C=C1CCC(C2CC(=O)OC2=O)C(=O)CCC2C1CC2(C)C (stereo unspecified)	none
O=C(N/N=C/c1ccc(Br)s1)c1ccccc1[N+](=O)[O-]	RORgamma inh 2.51µM, Gal4-VP16 FLuc 6.31µM
COc1ccc(Cl)cc1S(=O)(=O)n1ccnc1C(C)C	none
CC(OC(=O)c1cccs1)C(=O)NCCc1ccccc1 (stereo unspecified)	none (no result: Luc counter)
CCCCOc1ccc(NC(=O)CCSc2nccn2C)cc1	none
CC(C)C(C)(C)C(C)(C)C(C)(C)S	none (no result: Luc counter)
NC(=O)CSc1nc2cc([N+](=O)[O-])ccc2n1-c1cccc(C(F)(F)F)c1	RORgamma inh inconclusive
Cc1cccc(C(=O)N/N=C/C(C)Cc2ccc3c(c2)OCO3)c1 (stereo unspecified)	RORgamma inh inconclusive, Gal4-VP16 FLuc inconclusive
CC1=NN(c2ccccc2)C(=O)C1N=Nc1ccc(C)cc1 (stereo unspecified)	none
O=C(CCl)NCCCN(C(=O)C(Cl)Cl)c1ccc([N+](=O)[O-])cc1	none (no result: Luc counter)
CCOC(=O)C1CCN(C(=O)C(C)N(c2ccc(Oc3ccccc3)cc2)S(C)(=O)=O)CC1 (stereo unspecified)	Gal4-VP16 FLuc 20µM
O=C(Cn1nc(C(=O)O)c2ccccc2c1=O)Nc1ccc2c(c1)OCO2	none (no result: Luc counter)
N#C[C@H]1CN[C@H](N)N[C@@H]1N	none (no result: RORgamma inh, Gal4-VP16 FLuc)
O=C(C1=C[C@H](c2ccccc2)C[C@H](OCc2ccc(CO)cc2)O1)N1CCOCC1	none (no result: Luc counter)
O=[N+]([O-])c1ccc(Sc2cccc3cccnc23)cc1	none
CC(=O)Nc1ccc(C(=O)n2nc(C)cc2C)cc1	none
O=C(NNC(=O)c1sc2ccccc2c1Cl)Nc1ccc(Cl)cc1	none
CCN(CC)c1ccc(NC(=S)Nc2ccc(F)cc2)cc1	RORgamma inh 8.9µM, Gal4-VP16 FLuc inconclusive
CC(C)CN1C(=O)c2ccc(C(=O)NCc3ccccn3)cc2C1=O	none (no result: Luc counter)
COc1ccc(-c2ccc3ccccc3n2)cc1OC	none
C/C(=N\NC(=O)c1cc(-c2ccccc2C)nc2ccccc12)c1cccnc1	RORgamma inh inconclusive (no result: Luc counter)
COc1ccc(C(=S)N2CCCCC2)cc1Br	none
Cc1cccc(NC(=S)NC2CC3CCCC(C2)N3CC(C)C)c1C (stereo unspecified)	none
O=C(CCl)Nc1ccc(N=Nc2ccccc2)cc1	RORgamma inh inconclusive, Gal4-VP16 FLuc inconclusive
S=C(NCCN1CCOCC1)N/N=C/c1cccs1	RORgamma inh 1.26µM, Gal4-VP16 FLuc 4.47µM (no result: Luc counter)
O=[N+]([O-])c1ccc(F)c(N=Cc2ccc(Br)s2)c1	none
Cc1sc(Cc2nc(O)cs2)nc1-c1ccccc1	RORgamma inh 11µM
Cc1cccc(NC(=S)N/N=C/c2ccc([N+](=O)[O-])s2)c1	RORgamma inh 1.26µM, Gal4-VP16 FLuc 3.16µM
COc1ccc(NC(=O)N2CC[C@@]3(CCCN(S(C)(=O)=O)C3)C2)cc1	none
CC(C)S(=O)(=O)c1csc(C(=O)NN)c1Cl	RORgamma inh 10µM (no result: Luc counter)
COc1ccc(-n2nc(C(=O)NCC(=O)Nc3cccc(Cl)c3)c3ccccc3c2=O)cc1OC	RORgamma inh inconclusive, Gal4-VP16 FLuc 11µM (no result: Luc counter)
O=C(CN1C(=O)S/C(=C\c2ccccc2)C1=O)NC1CCS(=O)(=O)C1 (stereo unspecified)	none (no result: Luc counter)
CCN(CC)S(=O)(=O)c1ccc(NC(=O)c2cnccn2)cc1	none (no result: Luc counter)
O=C(CCCNc1ccccc1)N/N=C/c1cccs1	none
Cc1ccc(C2N(C)c3ccccc3-c3nc4ccccc4n32)o1 (stereo unspecified)	RORgamma inh 10µM
Cc1cccn2c(=O)c3cc(C(=O)NCCc4ccccc4)c(=N)n(Cc4ccco4)c3nc12	none (no result: Luc counter)
O=C(O)CCCC(=O)Nc1cccc([N+](=O)[O-])c1	none
C=CCN(C)CCCNC(=O)/C=N/O	none
CSC1=C(C#N)C(c2sccc2C)CC(=O)N1 (stereo unspecified)	none
O/N=C\c1ccc(-c2ccccc2)o1	none
Cn1cc(/C=C(\C#N)C(=O)Nc2ncc(Cc3cccc(Cl)c3)s2)c2ccccc21	RORgamma inh 3.2µM, Gal4-VP16 FLuc 1.4µM
O=S1(=O)C2CC3CCC2(CN1Cc1ccccc1)O3 (stereo unspecified)	none (no result: Luc counter)
O=C(Nc1cccnc1)c1ccc(S(=O)(=O)c2ccccc2)cc1	RORgamma inh inconclusive
COc1cc(O)c(C(CC(=O)N2CCCCC2)c2ccc(N(C)C)cc2)c(OC)c1 (stereo unspecified)	RORgamma inh 1µM (no result: Luc counter)
COc1ccc(C(=O)NNC2=C(C(=O)C(F)(F)F)CCC2)cc1	RORgamma inh 14µM, Gal4-VP16 FLuc inconclusive (no result: Luc counter)
C=CCC1(C#N)C(=S)NC2=C(C(=O)CC(C)(C)C2)C1c1ccc(Br)cc1 (stereo unspecified)	Gal4-VP16 FLuc inconclusive
Cc1ccc2nc(N/N=C\c3ccc([N+](=O)[O-])o3)nc(-c3ccccc3)c2c1	RORgamma inh 10µM
Cc1ccc(C)c(-n2c(-c3ccc(Br)cc3)csc2=NC(=O)c2ccccc2F)c1	RORgamma inh inconclusive (no result: Luc counter)
CCC[C@@H]1CC2=CC(=O)CC[C@]2(C)[C@H]2CC[C@@]3(C)[C@@H](CC[C@@]34CCC(=O)O4)[C@H]12	none (no result: Luc counter)
COc1ccc(-c2csc3c2[N+]2=CCC=C2C3=O)cc1	none (no result: RORgamma inh, Gal4-VP16 FLuc)
COc1ccc(NC(=O)c2cn(-c3ccccc3)nc2-c2ccncc2)cc1	none
Fc1ccc(NC(=S)Nc2cccc3ccccc23)cc1F	RORgamma inh 11µM, Gal4-VP16 FLuc inconclusive (no result: Luc counter)
